Experimental data published in the supplement of paper PMC12636033.
± gives the standard deviation of the averaged measurements. Whole data set: some 33,000 sequences, median “E-score (rank enrichment, -0.5 to 0.5)” near -0.0028, cut for the highest 2% near 0.23. The sample as a whole holds a higher share of the highest values than the screen did.

test system: 2Sb-muMax20 (muMax20 with two 1,3-bis(methyl)benzene Cys staples, A13C/A17C and Q88C/A92C, C-terminal Lys); assay: PBM 8-mer E-score (E-score (rank enrichment, -0.5 to 0.5)); higher = stronger preferential binding
Experimental: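 Protein binding microarray (universal PBM chip covering all 10-mers in fixed probe flanks) with chemically synthesized human Max(13-93) bHLH-LZ analogs (not full-length Max) bearing noncanonical residues (hArg, Tha, Aib, Nle at 65) and aromatic Cys staples. Read-out per 8-mer (and its reverse complement): E-score (rank-based enrichment, -0.5 to 0.5) and Z-score of median probe intensity.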

Row | Sequence | PBM 8-mer E-score
1 | CCCCCATA | 0.0403 ± 0.02
2 | GCCACCGA | -0.191 ± 0.0059
3 | GACGTATA | 0.0136 ± 0.0084
4 | CTGCACGC | 0.0673 ± 0.012
5 | AGTAGCAC | 0.0432 ± 0.033
6 | ATGGACCG | -0.222 ± 0.029
7 | ATTATATC | 0.224 ± 0.0096
8 | GCATACAA | 0.119 ± 0.0048
9 | CAGCCTCG | -0.0714 ± 0.034
10 | ATGAATTC | 0.133 ± 0.015
11 | ATTAGGTG | 0.199 ± 0.0049
12 | AAGGTACT | -0.0359 ± 0.027
13 | ATTACAAC | 0.1 ± 0.033
14 | GTGCATCA | 0.0577 ± 0.073
15 | CGGCTAAC | -0.13 ± 0.011
16 | ATGAGGCA | 0.0329 ± 0.044
17 | AATATTAT | 0.259 ± 0.0099
18 | CACATGTA | 0.338 ± 0.0074
19 | CCATGTTA | 0.111 ± 0.079
20 | ATTACCCC | 0.226 ± 0.0063
21 | AATAAATG | 0.226 ± 0.0099
22 | AATTTGGG | 0.29 ± 0.015
23 | AATAATAC | 0.0444 ± 0.028
24 | AACCGGCC | -0.167 ± 0.021
25 | AACGTGTA | 0.0661 ± 0.014
26 | ATTCGTCG | -0.057 ± 0.028

Row | Sequence | PBM 8-mer E-score
27 | TGGTACAA | 0.265 ± 0.021
28 | CGATAGAA | 0.0743 ± 0.02
29 | CAACCTTG | -0.0156 ± 0.0055
30 | ACTGGCAC | -0.112 ± 0.0073
31 | ATGAAATA | 0.169 ± 0.024
32 | CGTATACG | 0.341 ± 0.027
33 | AAGTGTCC | 0.0439 ± 0.046
34 | CTTGTACA | 0.0642 ± 0.09
35 | CGACACAA | -0.0479 ± 0.0084
36 | CAATAATC | 0.189 ± 0.047
37 | CTATCCCC | 0.121 ± 0.0091
38 | CCTTCACG | -0.013 ± 0.075
39 | ATCAGCCC | 0.231 ± 0.03
40 | ACGTTTAG | 0.0678 ± 0.079
41 | CCTTACTC | 0.123 ± 0.032
42 | CTCCCCAC | 0.292 ± 0.041
43 | ATCCCGAG | -0.0644 ± 0.021
44 | ACCCCACC | 0.22 ± 0.074
45 | CATCATAA | 0.142 ± 0.0093
46 | ATGAGGGG | 0.267 ± 0.0094
47 | CCACAGAG | -0.0457 ± 0.076
48 | AATAAATA | 0.0902 ± 0.023
49 | ACTAGTAA | 0.231 ± 0.036
50 | GCACGTGC | 0.4793 ± 0.0038
51 | ATACAACG | 0.252 ± 0.027
52 | CATTGTAG | 0.033 ± 0.059

Row | Sequence | PBM 8-mer E-score
53 | AATGAATA | 0.156 ± 0.018
54 | ATACAGTC | -0.00634 ± 0.095
55 | CCTGTTAG | -0.0682 ± 0.013
56 | CCCTCACC | 0.0586 ± 0.062
57 | TCCTGCGA | -0.0443 ± 0.016
58 | ATAATGTG | 0.159 ± 0.037
59 | ATGGGGTG | 0.238 ± 0.0055
60 | CATGTTGA | 0.257 ± 0.02
61 | ATCACGCA | -0.037 ± 0.094
62 | AAGTTTAG | 0.193 ± 0.079
63 | GATGAATA | 0.246 ± 0.059
64 | AGAAATTA | 0.0685 ± 0.035
65 | ACCGTCCG | -0.254 ± 0.034
66 | GTACAAAA | 0.27 ± 0.0082
67 | TAACACAA | 0.232 ± 0.058
68 | AAATAGAG | 0.114 ± 0.056
69 | TCAATTGA | 0.1 ± 0.058
70 | CCGTGGAG | -0.106 ± 0.074
71 | AATCACTC | -0.0758 ± 0.076
72 | GTATATTA | 0.188 ± 0.012
73 | ACAGAAAA | 0.083 ± 0.044
74 | CGCAGTAA | 0.0928 ± 0.087
75 | AAAGGTAG | 0.176 ± 0.01
76 | AGGGGCTA | 0.198 ± 0.055
77 | GCAGGTGA | -0.000525 ± 0.049
78 | ATATCTTC | 0.249 ± 0.029

Row | Sequence | PBM 8-mer E-score
79 | AGCATTGG | -0.0228 ± 0.0039
80 | AAGTGGGG | 0.264 ± 0.032
81 | AGCAGATC | -0.143 ± 0.068
82 | AATATTAA | 0.335 ± 0.045
83 | ACGACTAC | -0.086 ± 0.0098
84 | ACTTCATA | 0.0718 ± 0.0033
85 | CTTGGCGC | -0.0178 ± 0.027
86 | ACTAAGGC | 0.00844 ± 0.07
87 | TGAAGAAA | -0.0313 ± 0.065
88 | AATTTGAT | -0.0177 ± 0.068
89 | CAGAGGCG | -0.0537 ± 0.004
90 | GAGGATGA | 0.0986 ± 0.081
91 | AGGCGAGG | 0.0445 ± 0.00056
92 | AGGTCAGG | -0.187 ± 0.011
93 | CAGGTCCG | -0.237 ± 0.054
94 | AGTCATTA | 0.0586 ± 0.056
95 | GCCCCTAA | 0.245 ± 0.038
96 | ATTGATGA | 0.0883 ± 0.037
97 | CATATTAA | 0.238 ± 0.062
98 | ACGGGGTG | 0.118 ± 0.023
99 | CTATGGTC | -0.0714 ± 0.011
100 | GCTCCGTA | -0.181 ± 0.026
101 | AAACCTAG | 0.000475 ± 0.031
102 | AAAATGAC | 0.134 ± 0.0081
103 | CTTGATTA | 0.159 ± 0.039
104 | AACCCAAT | -0.0928 ± 0.095

Row | Sequence | PBM 8-mer E-score
105 | CCCCACAA | 0.264 ± 0.0045
106 | ACAGATTA | -0.0104 ± 0.027
107 | GAATACAA | 0.164 ± 0.0018
108 | CACATCGG | -0.0961 ± 0.052
109 | CGACGATA | -0.0378 ± 0.027
110 | CCCCATAA | 0.3007 ± 0.003
111 | CCATCATA | 0.155 ± 0.017
112 | CCACCCAC | 0.239 ± 0.045
113 | CAGCCCAA | 0.0925 ± 0.0081
114 | AACGAGAT | -0.0543 ± 0.025
115 | GGCCCGAC | -0.223 ± 0.016
116 | ATGCATTG | 0.133 ± 0.0027
117 | AAACAGAT | -0.0777 ± 0.083
118 | AAACATAT | 0.247 ± 0.042
119 | CGACGTGA | 0.0209 ± 0.0095
120 | ACTATAGG | -0.00711 ± 0.032
121 | GTCCCCAC | 0.0697 ± 0.074
122 | TCCTGGCA | -0.0907 ± 0.03
123 | AATTTGGA | 0.0432 ± 0.015
124 | CAGTTGAA | 0.0124 ± 0.054
125 | ATTCATTC | 0.249 ± 0.029
126 | GACAGAAA | 0.111 ± 0.013
127 | CCATGTAC | -0.0138 ± 0.036
128 | GTTCAGGA | -0.184 ± 0.021
129 | AATTCCCA | 0.251 ± 0.056
130 | ACCCTCCA | 0.0708 ± 0.031

Row | Sequence | PBM 8-mer E-score
131 | TGGGGAAA | 0.314 ± 0.049
132 | TAACGGAA | 0.149 ± 0.021
133 | TCCCCTAA | 0.196 ± 0.03
134 | TCATCAAA | -0.124 ± 0.034
135 | AACGTTCC | 0.142 ± 0.028
136 | CGGTGTAA | -0.0426 ± 0.082
137 | CGGTACCC | -0.133 ± 0.015
138 | ATCCCCCA | -0.171 ± 0.032
139 | CAACCGGG | -0.22 ± 0.053
140 | ACGCCCCT | 0.109 ± 0.11
141 | CTATCAAG | 0.0675 ± 0.11
142 | CAACCGCG | 0.0452 ± 0.028
143 | GTCGCGAC | 0.291 ± 0.0036
144 | ACATGGGG | 0.267 ± 0.045
145 | CAAGTAAA | 0.114 ± 0.018
146 | ACGTGGTG | 0.316 ± 0.034
147 | ACAGGAGC | -0.00133 ± 0.025
148 | CTCCAATA | 0.0951 ± 0.05
149 | GTATTGAA | 0.0851 ± 0.057
150 | CTGGGATA | -0.0992 ± 0.038
151 | ATTGGGAA | 0.192 ± 0.0077
152 | CGAATGCC | -0.00354 ± 0.078
153 | CTGCTCTC | -0.0222 ± 0.021
154 | AACTATTA | 0.252 ± 0.069
155 | ACGGGTAA | 0.0152 ± 0.05
156 | ACCCATAA | 0.25 ± 0.023

Row | Sequence | PBM 8-mer E-score
157 | ACGGTGAG | -0.0622 ± 0.023
158 | CCCCCTTC | -0.174 ± 0.065
159 | GGTGGGAA | 0.0964 ± 0.019
160 | AGCGTATG | 0.0491 ± 0.018
161 | GAGTGGGA | -0.0417 ± 0.045
162 | GCCACTTA | -0.042 ± 0.068
163 | ACCGTCAT | 0.0687 ± 0.082
164 | ACACGTGT | 0.396 ± 0.015
165 | TGCATGCA | 0.132 ± 0.01
166 | CGACGTGC | -0.0806 ± 0.038
167 | AGCGCCTG | -0.212 ± 0.01
168 | GAATTATA | 0.141 ± 0.061
169 | ACCTTGCA | 0.0732 ± 0.0055
170 | GTACCCAA | 0.153 ± 0.0022
171 | CGCCCTCC | 0.0189 ± 0.097
172 | GGTTTATA | 0.047 ± 0.079
173 | GAAAGCTA | 0.0215 ± 0.023
174 | CTGATACA | -0.049 ± 0.059
175 | AGGGGTAG | 0.309 ± 0.059
176 | AATGGCGA | 0.135 ± 0.067
